Bioassay records (PubChem)
Hits are enriched below; roughly 18% of the tested compounds scored in any of these assays.
TGFb SMAD3 inh: blocks TGF-b signaling; AID 588855; HepG2 CAGA-GFP TGF-b/SMAD3 reporter, GFP fluorescence, 18 h; TGF-beta stimulated, 500 pg/mL final; Potency, µM (highest dose often 46.1 µM), for the others: at the highest dose activity, negative = inhibition, most hits filed as inhibitors; hit rate 1.2% among 410,000; note: potency is the fitted concentration of half-maximal effect; % is set by controls: 0 for no effect and ±100 for the full control effect; nearly all actives have a fitted effect of over 65% in size
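Using HEPG2 CAGA-GFP reporter cells at 1000 cells/well, we pinned test compounds, stimulated with recombinant TGF-beta (500 pg/mL final) and measured total well GFP after 18 h.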
HepG2 tox: kills HepG2 cells in TGF-b inhibitor counter-screen; HepG2 CAGA-GFP viability, ATP luminescence, 18 h; Potency, µM (highest dose often 46.1 µM), for the others: top-dose activity change, negative = cytotoxicity, hits mostly cytotoxic; hit rate 0.76% among 410,000; AID 588856; note: potency is the fitted concentration of half-maximal effect
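HepG2 CAGA-GFP cells (1000/well, DMEM with 1% FBS) received compound, then TGF-beta at 500 pg/mL final, and were incubated 18 hours at 37 degrees C. Viability was read by CellTiter-Glo luminescence. Media-only wells were set as complete cell-killing and DMSO as no toxicity.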
TDP1 cell noCPT: qHTS for Inhibitors of human tyrosyl-DNA phosphodiesterase 1 (TDP1): qHTS in cells in absence of CPT | DT40 Tdp1-/- hTDP1 cells, no CPT, ATP luminescence, 48 h | Potency, µM (doses to about 46.2 µM), for the others: top-dose activity change, negative = growth inhibition, actives largely listed as inhibitors | hit rate 15% among 420,000 | AID 686978, 2013; note: potency is the fitted concentration of half-maximal effect; % is set by controls: 0 for no effect and ±100 for the full control effect; nearly all actives have a fitted effect of over 55% in size
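DT40 Tdp1-/-;hTDP1 cells, no CPT (DMSO vehicle only), 400 cells/well; compounds pin-transferred; ≥48 hr, 37 °C; CellTiter-Glo 30 min RT dark, luminescence read.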
DT40 TDP1 CPT: growth inhibition of DT40 Tdp1-/-;hTDP1 cells with camptothecin (screen for TDP1 inhibitors). chicken DT40 Tdp1-/-;hTDP1 cells + 20 nM CPT, ATP luminescence, 48 h. Potency, µM (highest dose often 46.2 µM), without a hit: top-dose activity change, negative = growth inhibition, hits mostly inhibitors. hit rate 12% among 420,000; note: potency is the fitted concentration of half-maximal effect; % is set by controls: 0 for no effect and ±100 for the full control effect; nearly all actives have a fitted effect of over 55% in size
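Chicken DT40 Tdp1-/- cells complemented with human TDP1, 400 cells/well, exposed to compounds plus 20 nM camptothecin for at least 48 h at 37 C; viability read as ATP content by CellTiter-Glo luminescence.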
TDP1 block: TDP1 (human) enzyme inhibition; hit rate 0.28% among 350,000; Potency, µM (series often up to 130 µM), without a hit: at the top dose activity change, negative = inhibition, usual class: inhibitors; Q9NUW8; recombinant TDP1, AlphaScreen DNA substrate cleavage; note: potency is the fitted concentration of half-maximal effect; % is set by controls: 0 for no effect and ±100 for the full control effect; nearly all actives have a fitted effect of over 40% in size
Target sequence (Q9NUW8 whole entry, looked up): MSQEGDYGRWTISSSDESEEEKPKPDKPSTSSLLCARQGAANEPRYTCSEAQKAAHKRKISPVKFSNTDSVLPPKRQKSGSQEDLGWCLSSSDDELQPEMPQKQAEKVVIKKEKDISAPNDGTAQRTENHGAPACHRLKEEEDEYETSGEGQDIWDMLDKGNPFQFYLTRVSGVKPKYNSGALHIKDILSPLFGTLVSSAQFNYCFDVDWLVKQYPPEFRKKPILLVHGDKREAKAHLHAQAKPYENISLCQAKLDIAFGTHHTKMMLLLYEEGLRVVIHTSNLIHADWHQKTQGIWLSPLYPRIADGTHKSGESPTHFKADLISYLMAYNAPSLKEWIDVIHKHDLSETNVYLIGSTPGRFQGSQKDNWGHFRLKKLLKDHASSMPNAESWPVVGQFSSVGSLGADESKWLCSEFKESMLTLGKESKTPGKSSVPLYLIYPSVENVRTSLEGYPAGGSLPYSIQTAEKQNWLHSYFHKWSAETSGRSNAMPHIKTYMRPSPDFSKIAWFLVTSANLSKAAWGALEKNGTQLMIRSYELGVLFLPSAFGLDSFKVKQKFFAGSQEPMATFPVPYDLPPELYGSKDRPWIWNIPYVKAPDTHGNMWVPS
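Compounds were preincubated with Tdp1 (1 nM final) for 15 min at room temperature before substrate (15 nM final) started a 5 min reaction; beads (10 ug/ml final) were then added for 10 min before AlphaScreen detection.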
IL-1B inflam inh: inhibitors of inflammasome signaling (IL-1 beta secretion); activity change, % at 57.5 µM; THP-1 LPS/ATP IL-1B secretion, AlphaLISA, 16 h; stronger effect = lower value; hit rate 4.7% among 360,000; AID 743279; in the data active = activity change below about -50%; inconclusive = mostly about -30% to -49%; note: % is set by controls: 0 for no effect and ±100 for the full control effect
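THP-1 cells pretreated 1 hr with compounds (up to 57.5 uM final), then stimulated with LPS (250 ng/mL final) plus ATP (1.25 mM final); secreted IL-1B measured by AlphaLISA after 16 hr, decreased signal indicating inhibition.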
Numbers without * were called inactive; ? = inconclusive; . = not tested or not shown; ! = a repeat was not active; [ ] = dose if it differs, or a comment. Unless noted, calls come from the whole dose curve; as a rule, active = well fitted curve in the direction sought with a large enough effect; inconclusive = small, poorly fitted or top-dose-only effect, or another doubt; inactive = no such curve, though single readings can be large; an effect the other way counts as inactive or inconclusive.

SMILES | TGFb SMAD3 inh | HepG2 tox | TDP1 cell noCPT | DT40 TDP1 CPT | TDP1 block | IL-1B inflam inh
CCn1c2ccccc2c2cc(/C=N/NC(=O)c3ccncc3)ccc21 | 8.91µM* | -33.5% | ? | ? | 7.2% | 0.0
CC(=O)OC/C=C(C)/C=C/C=C(C)/C=C/C1=C(C)CCCC1(C)C | . | . | 23.1µM*! | ? | 1.0% | .
O=C(CCl)c1ccc2[nH]c(=O)oc2c1 | ? | 10µM* | 3.26µM* | 2.59µM* | 0.0% | ?
Cc1ccc2oc(C(=O)N(Cc3ccccc3)C3CCS(=O)(=O)C3)c(C)c2c1 (stereo not given) | 2.8% | -12.0% | -28.3% | ? | 2.1% | 11.3
CC(C)C(NC(=O)CN1C(=O)c2ccccc2C1=O)c1ccccc1 (stereo not given) | 2.8% | 7.2% | 25.4% | 1.9% | . | 13.2
C=CCn1c(O)c(N=NC(=S)Nc2cccc(OC)c2)c2ccccc21 | -24.7% | -23.2% | 2.91µM* | 3.26µM* | 10.5% | 19.9
Cc1ccc(/C=C(\C#N)C(=O)Nc2cccc(Cl)c2)o1 | . | -16.7% | -14.4% | 1.3µM* | -4.0%[12.3 µM] | .
Cc1cc(C)n(Cc2cccc(C(=O)NCC3Cc4cccc(-c5ncccn5)c4O3)c2)n1 (stereo not given) | . | . | -29.3% | 0.7%[9.04 µM] | . | .
O=[N+]([O-])c1ccc(Nc2ccc(Cl)cc2)nc1 | ? | -35.0% | -13.6% | -6.5% | 5.6% | -56.6*
CCCCN1CCN=C1Nc1ccccc1 | -1.8% | 18.8% | 0.6% | -15.0% | . | 13.8
C#CCOCCOCCOCCNc1nc(N2CCN(C(=O)CCCCCCCCCCNC(=O)[C@H](CCCCN)n3cc(CCCC(=O)O)nn3)CC2)nc(N2CCN(C(=O)CCCCCCCCCCNC(=O)[C@@H]([C@H](C)O)n3cc(C)nn3)CC2)n1 | 11.2µM* | -2.8% | -0.9% | -9.8% | 10.2% | 0.0
CCN(Cc1ccc(N(C)C)cc1)C(C)C(=O)Nc1ccc(S(=O)(=O)N2CCCC2)cc1 (stereo not given) | 3.4% | -4.8% | -0.8% | -29.1% | 9.3% | -14.5
Cc1cc(F)ccc1C(O)c1ncc(-c2ccccc2F)[nH]1 (stereo not given) | 5.9% | 0.9% | -25.5% | ? | . | 6.4
O=Nc1[nH]c(=O)c(/C=C(\O)c2ccccc2)nc1NO | -0.5% | -21.8% | 16.4µM* | ? | . | -22.1
COc1ccc(C(CCN)Cc2ccccc2)cc1 (stereo not given) | 6.3% | -1.8% | 20.6µM* | 29.1µM* | 5.4% | -50.9*
CCOC(=O)CNC(=O)c1cc2c(=O)n(CC)c3ccccc3c2s1 | -3.1% | 5.7% | 12.7% | 26.7% | 4.6% | .
CCCn1c(Sc2nnnn2-c2ccccc2)n[nH]c1=O | -5.5% | -4.0% | -4.5% | 1.1% | 3.9% | -2.2
Cc1cc(O)c2c(C)c(CC(=O)N3CCCCC3)c(=O)oc2c1 | 3.7% | -0.4% | ? | 3.6% | 4.9% | .
NS(=O)(=O)c1ccc(N=Nc2ccc(=O)[nH]c2O)cc1 | 2.4% | 7.3% | -3.2% | 28.8% | 44.7µM* | 26.4
COc1cccc(OCc2cc(C3Nc4ccccc4C(=O)N3Cc3ccccc3)ccc2OC)c1 (stereo not given) | 15.5% | 9.9% | ? | -26.9% | 1.5% | .
COc1ccc(C2=NS(=O)(=O)N(C)C(C(=O)NCc3ccccn3)=C2)cc1OC | 6.2% | -2.6% | -16.8% | -20.5% | . | 5.6
O=S(=O)(Cc1ccccc1)c1cnc2ccccc2n1 | ? | 10.1% | 16.4µM* | 16.4µM* | 5.1% | -89.1*
COC(=O)c1cc(S(=O)(=O)n2nc(C)c(Br)c2C)c(Cl)cc1Cl | 2.2% | 32.0% | 14.6µM* | 25.9µM* | 5.1% | -85.1*
CCc1ccc(C(=O)c2cn(CC(=O)Nc3cccc(OC)c3)c3ccc(OC)cc3c2=O)cc1 | ? | -29.9% | 23.1µM* | ? | . | .
O=C(c1ccco1)N1CCN(C(=O)C(Sc2ccccc2)c2ccccc2)CC1 (stereo not given) | ? | -31.3% | ? | 16.4µM* | 2.3% | -3.4
